Reference: PubChem BioAssay (EPA / NIEHS)
Calls of active or inactive are those of the source. How the source made its calls: active means hit-call score of the fitted dose curve at least 0.9, where 1 is the maximum; inactive means score below 0.9.

These molecules were tested on Pselectin, SELP (gene 6403) (assay: BSK_4H_Pselectin: BioMAP Diversity Plus: 4H Assay for Pselectin Biomarker Activity (AID 2283026)). Conditions: primary human endothelial cells (HUVEC); actives raise or lower the signal.
Method in brief: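 Primary human umbilical vein endothelial cells were treated 24 h, and cell-surface P-selectin was then quantified by ELISA. Bidirectional fit versus DMSO; cytotoxicity checked in parallel cultures by SRB total-protein staining.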

Structure (SMILES)	AC50	outcome
CCOC(=O)O[C@H](C)OC(=O)c1ccc2c(c1)cc(C(=O)NC1CCN(C(C)C)CC1)n2Cc1cc(-c2ccc(Cl)s2)on1	6.95 µM (active)	–
CN(C)c1ccc(C(=C2C=CC(=[N+](C)C)C=C2)c2ccc(N(C)C)cc2)cc1	0.613 µM (active)	–
O=c1ccc2ccccc2o1	–	inactive
c1ccc2n[nH]nc2c1	–	inactive
CCCCCCCCOC(=O)c1cc(O)c(O)c(O)c1	17.8 µM (active)	–
CC(C)(c1cc(Br)c(O)c(Br)c1)c1cc(Br)c(O)c(Br)c1	30.2 µM (active)	–
CCN(Cc1cccc(S(=O)(=O)O)c1)c1ccc(C(=C2C=CC(=[N+](CC)Cc3cccc(S(=O)(=O)O)c3)C=C2)c2ccccc2S(=O)(=O)[O-])cc1	–	inactive
CC[C@@H]1C[C@H](N(Cc2cc(C(F)(F)F)cc(C(F)(F)F)c2)C(C)=O)c2cc(C(F)(F)F)ccc2N1C(=O)OC(C)C	–	inactive
CCN(Cc1cccnc1)C(=O)c1cccc(Cl)c1[C@]1(C)C(=O)N(Cc2ccc(OC)cc2OC)c2ccc(Cl)cc21	4.73 µM (active)	–
Cc1ccc2oc(CN(Cc3ccccc3)C(=O)Nc3c(F)cc(F)cc3F)c(-c3ccc(Cl)cc3)c2c1	–	inactive
C[C@]12CC[C@@H]3c4ccc(O)cc4CC[C@H]3[C@@H]1CCC2=O	–	inactive
Cc1cc(F)ccc1-c1cc(N2CC[C@@H](O)[C@H]2CO)ncc1N(C)C(=O)C(C)(C)c1cc(C(F)(F)F)cc(C(F)(F)F)c1	7.66 µM (active)	–
Cc1c2ccccc2c(C)c2c1ccc1ccccc12	14.7 µM (active)	–
CCN(CC)C(=O)c1cc(S(=O)(=O)Cc2ccccc2)c(N2CCC(c3ccccc3)CC2)cc1N(CC)CCN(C)C	7.87 µM (active)	–
CC1=CC(=O)/C(=C(/C)O)C(=O)O1	–	inactive
CCCCCCCCOc1ccc(C(=O)c2ccccc2)c(O)c1	–	inactive
CN1C(=O)N(c2ccccc2Br)Cc2cnc(Nc3ccc4c(c3)OCC(CO)O4)nc21 (stereo not drawn)	6.75 µM (active)	–
COCC(C)OCC(C)OCC(C)O (stereo not drawn)	–	inactive
CCCOC(=O)c1cc(O)c(O)c(O)c1	–	inactive
COc1cccc([C@H](O)C2CCN(CCc3ccc(F)cc3)CC2)c1OC	6.42 µM (active)	–
CC1(C)NC(=O)N(c2ccc([N+](=O)[O-])c(C(F)(F)F)c2)C1=O	–	inactive
c1ccc(C[n+]2cccc3ccccc32)cc1	–	inactive
Cc1oc2c(NC(=O)c3c(Cl)cccc3Cl)cccc2c1C(C)(C)O	13.2 µM (active)	–
